A selection: hits, their analogues and other compounds. The true share with any hit is near 2.9%.
EPAC2 ant val: Validation qHTS for antagonist of cAMP-regulated guanine nucleotide exchange factor 4 (EPAC2) | 16,000 compounds, 1.7% hits | Potency, µM (series often up to 112 µM), actives largely listed as inhibitors | Rap guanine nucleotide exchange factor 4 (Homo sapiens), Q8WZA2 | AID 1645886, 2021 | EPAC2 Rap1B BODIPY-GDP exchange, fluorescence; further: nearly all actives have a fitted effect of over 40% in size
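Normalized against a 6.5 mM cAMP agonist control, compounds were tested on 100 nM EPAC2 exchanging Rap1B-bound BODIPY-GDP (250 nM) for 50 uM GDP. Fluorescence drop (ex 480, em 540 nm) was tracked at room temperature over 30 min at 5-min intervals.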
EPAC1 ag val: Validation qHTS for agonist of cAMP-regulated guanine nucleotide exchange factor 3 (EPAC1); EPAC1 Rap1b BODIPY-GDP exchange, fluorescence; Rap guanine nucleotide exchange factor 3 (Homo sapiens), O95398; 16,000 compounds, 1% hits; AID 1645883, 2021; Potency, µM, actives largely listed as activators; further: nearly all actives have a fitted effect of over 70% in size
Target sequence (O95398 whole entry, looked up): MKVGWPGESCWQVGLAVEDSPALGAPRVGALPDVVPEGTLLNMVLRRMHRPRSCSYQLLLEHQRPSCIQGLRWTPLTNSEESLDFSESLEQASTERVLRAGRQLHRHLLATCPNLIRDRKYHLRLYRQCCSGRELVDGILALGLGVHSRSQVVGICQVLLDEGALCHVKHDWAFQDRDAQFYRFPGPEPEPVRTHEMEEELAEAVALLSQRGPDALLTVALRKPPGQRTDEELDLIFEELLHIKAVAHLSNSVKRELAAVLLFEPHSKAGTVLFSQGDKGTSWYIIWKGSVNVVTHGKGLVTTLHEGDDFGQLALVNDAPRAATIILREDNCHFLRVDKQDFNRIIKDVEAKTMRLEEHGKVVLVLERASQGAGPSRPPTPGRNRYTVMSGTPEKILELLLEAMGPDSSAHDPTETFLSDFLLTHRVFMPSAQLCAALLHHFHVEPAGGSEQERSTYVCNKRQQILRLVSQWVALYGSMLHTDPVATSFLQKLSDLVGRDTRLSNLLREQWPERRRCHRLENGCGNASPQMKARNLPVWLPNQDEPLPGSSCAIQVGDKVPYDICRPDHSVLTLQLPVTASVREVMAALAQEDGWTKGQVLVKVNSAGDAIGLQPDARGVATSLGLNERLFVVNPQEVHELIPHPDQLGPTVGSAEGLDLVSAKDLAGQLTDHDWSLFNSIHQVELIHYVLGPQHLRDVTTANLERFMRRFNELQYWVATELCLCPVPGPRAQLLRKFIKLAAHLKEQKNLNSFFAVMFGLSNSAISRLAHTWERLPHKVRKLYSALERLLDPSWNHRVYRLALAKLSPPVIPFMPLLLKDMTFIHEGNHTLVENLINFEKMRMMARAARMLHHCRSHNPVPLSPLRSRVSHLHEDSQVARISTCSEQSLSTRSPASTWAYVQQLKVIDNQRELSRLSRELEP
Of the large screens only hits and unclear results are named; the others gave an inactive call; ! = not confirmed by another sample. The call rests on the fitted dose curve; in most records, active means well fitted curve in the direction sought with a large enough effect; inconclusive means small, poorly fitted or top-dose-only effect, or another doubt; inactive means no such curve, though single readings can be large; an effect the other way counts as inactive or inconclusive.

Cc1ncsc1CCC(=O)N1CCCC(c2nc(-c3ccncc3)ncc2-c2ccccc2)C1 (configuration not stated)	none
CC(=O)N[C@@H](CC(=O)N[C@@H](CCC(=O)O)C(=O)O)C(=O)O	none
CO[C@H]1C=CO[C@@]2(C)Oc3c(C)c(O)c4c(O)c(c5c(c4c3C2=O)=NC2(CCN(CC(C)C)CC2)N=5)NC(=O)/C(C)=C\C=C/[C@H](C)[C@H](O)[C@@H](C)[C@@H](O)[C@@H](C)[C@H](OC(C)=O)[C@@H]1C	EPAC2 ant val inconclusive
O=C(c1cccc(F)c1)N1CCC2(CC1)CN(c1cccc(-c3ccccc3)c1)C2	EPAC2 ant val inconclusive, EPAC1 ag val 89.1µM
CCCN(CCC)c1ccc(/C=C/c2ccnc3ccccc23)cc1	EPAC1 ag val 100µM
CC1=C[C@H](O)CC(C)(C)[C@H]1/C=C/C(C)=C/C=C/C(C)=C/C=C/C=C(C)/C=C/C=C(C)/C=C/C1=C(C)C[C@@H](O)CC1(C)C	none
C1=Cc2ccccc2/C1=C\c1ccc2c(c1)OCO2	EPAC2 ant val inconclusive, EPAC1 ag val 100µM
CN1CCC(=C2c3ccccc3CCc3cccnc32)CC1	none
O=C(NCC1Cc2cccc(-c3cnccn3)c2O1)c1ccc2c(c1)OCCO2 (configuration not stated)	none
O=c1c(-c2ccc(Cl)cc2)nc2cncnc2n1Cc1ccccc1Cl	EPAC1 ag val 112µM
COc1cccc2ccc(CN3CCC4(CC3)c3ccccc3[C@@H](NC(=O)c3ccccc3)[C@@H]4O)nc12	none
CCN(CC)c1ccccc1/C=C/[n+]1ccc(CCCCI)c2ccccc21	EPAC2 ant val 56.2µM
COC(=O)c1cccc(C(=O)NCc2nc(-c3cccc(NC(=O)c4ccoc4C)c3)oc2C)c1	none
COc1ccc2[nH]cc(CCNc3ccnc(-c4ccc(N(C)C)cc4)n3)c2c1	EPAC1 ag val inconclusive
COCCn1c(=O)c(CCc2ccccc2)nc2cnc(Nc3cccc(OC)c3)nc21	EPAC1 ag val 112µM
O=C(c1cccc(F)c1)N1CCC2(CCCN(c3cccc(-c4ccccc4)c3)C2)CC1	EPAC1 ag val 100µM
COCCn1c(=O)c(C)nc2cnc(Nc3cccc(OC)c3)nc21	none
CS(=O)(=O)c1ccc(-c2cccc3c2OC(CNC(=O)c2ccnc(Cl)c2)C3)cc1 (configuration not stated)	EPAC2 ant val inconclusive
CCC(=O)c1ccc(O)cc1	none
CN1CC(O)C2=CC(=O)C(=O)C=C21 (configuration not stated)	EPAC2 ant val 79µM
Cc1cc(C(=O)NCC2CCC3(CCN(Cc4ccc(-c5ccccc5)cc4)CC3)O2)n(C)n1 (configuration not stated)	EPAC2 ant val inconclusive
COc1ccc(Nc2ncc3nc(-c4cccs4)c(=O)n(Cc4cccc(OC)c4)c3n2)cc1	EPAC1 ag val inconclusive
O=C(c1csnn1)N1CCC2(CC1)CN(c1cccc(-c3ccccc3)c1)C2	EPAC2 ant val inconclusive, EPAC1 ag val 100µM
O=C(Oc1ccccc1)N1CCC2(CC1)CCN(c1cccc(-c3ccccc3)c1)CC2	none
CCCCC[C@H](O)C=C[C@H]1[C@H](O)CC(=O)[C@H]1CCCCCCC(=O)O	EPAC2 ant val 56.2µM
CCC1(C2CCN(Cc3ccc(C)s3)CC2)NC(=O)N(CC2COc3ccccc3O2)C1=O (configuration not stated)	EPAC2 ant val inconclusive
CC(=O)N[C@@H]([C@@H](O)[C@H](O)[C@H](O)CO)[C@@H](O)CC(=O)C(=O)O	none
Cc1cccc(CNc2nc(-c3cccc(NS(C)(=O)=O)c3)nc3ccccc23)c1	EPAC1 ag val inconclusive
CN(C)c1ncc2nc(-c3cc(F)cc(F)c3)c(=O)n(Cc3cccs3)c2n1	EPAC1 ag val 112µM
CO/N=C(\C(=O)N[C@@H]1C(=O)N2C(C(=O)O)=C(CSc3nnnn3C)CS[C@H]12)c1csc(N)n1	none
COc1ccc(-c2nc3cnc(Nc4ccccc4)nc3n(Cc3cccs3)c2=O)cc1	none
OCCN1CCN(CCCN2c3ccccc3Sc3ccc(Cl)cc32)CC1	EPAC2 ant val 35µM!
COc1cc(CN2CCC3(CC2)c2ccccc2[C@@H](NC(=O)c2ccccc2OC)[C@@H]3O)ccc1F	none
CN(C)c1ncc2nc(CCc3ccccc3)c(=O)n(Cc3cccs3)c2n1	EPAC1 ag val 112µM
CC1(COc2ccc(C[C@H]3SC(=O)NC3=O)cc2)CCCCC1	EPAC2 ant val inconclusive
NC(N)=NCC1COC2(CCCCC2)O1 (configuration not stated)	none
CC(C)(C)CC(=O)OCC(=O)[C@@]12OC(C)(C)O[C@@H]1C[C@H]1[C@@H]3CCC4=CC(=O)C=C[C@]4(C)[C@@]3(F)[C@@H](O)C[C@@]12C	none
COc1cccc(Cn2c(=O)c(-c3ccc(Cl)cc3)nc3cnc(N4CCNCC4)nc32)c1	EPAC2 ant val 50µM, EPAC1 ag val inconclusive
COc1ccccc1CNc1nc(-c2ccc3c(c2)OCO3)nc2ccccc12	EPAC1 ag val 100µM

From PubChem BioAssay
